Among the data in PubChem BioAssay AID1578 (Sanford-Burnham Center for Chemical Genomics, 2009) are inhibition values, retold here.

Molecules are shown by their SMILES. The whole screen tested about 290,000 compounds, of which about 3,000 (1%) were called active. Many of the other results were omitted from the sample, so actives are more common in it than they were. Unmarked numbers belong to inactive results. Cut-off read from the data, not from the text of the source: active = inhibition mostly above about 36% (no sharp cut-off); inactive = mostly below about 34%.

By inhibition is commonly meant the relative decrease from the control value, in per cent.

This test is described as follows: NOD1 signaling inhibitors, primary screen, cell-based, luminescence, uHTS (AID 1578).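 Note: HEK-293T reporter cells stimulated with the NOD1 agonist gamma-tri-DAP.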 Particulars: NOD1-driven NF-kB luciferase reporter cells, at 4 µM, active compounds read high. A general note: A reporter such as luciferase makes a cellular process visible.
Take `N#C/C(=C\c1ccc(Sc2nc3ccccc3[nH]2)o1)c1ccccc1`: the inhibition was 65.2%. Turning to `COc1ccc(S(=O)(=O)Nc2ccc(O)c(Sc3ncn[nH]3)c2)cc1`, the inhibition is -28.8%. `Cc1ccc(OCC(O)CNC2CCCC2)cc1C` (centres undefined): the inhibition is 62.6% (active). With `O=C(CSc1nc2cccnc2n1Cc1ccccc1)NCc1ccco1`, the inhibition is 8.8%. With `Cc1ccc(C)c(NC(=O)CN(C)C(=O)CSC(C)C(=O)Nc2cc(C)on2)c1` (centres undefined), the inhibition was -0.8%. The result for `COc1ccc(C(=O)N(Cc2ccco2)Cc2cccs2)c(O)c1` reads 29.1%; that for `COc1ccc(CNS(=O)(=O)c2ccc(OC)cc2)cc1`, -1.2%; that for `CCOc1ccccc1NC(=O)Nc1ccc2c(c1)OCO2`, -52.1%.

Consider `COc1cccc(/C=N/Nc2nc(N3CCCC3)nc(N3CCCC3)n2)c1O`, for which the inhibition is 29.2%. As for `CC1CN(S(=O)(=O)c2ccccc2)CC(C)O1` (centres undefined), the inhibition is -8.4%. For `COC(=O)c1cc(=O)n(Cc2ccc3c(c2)OCO3)c(=Nc2ccc(F)cc2)s1`, the inhibition is 48.7%. To `CC(C)OCCCNC(=O)c1cc(-c2cccnc2)nc2ccccc12` belongs -6.7%. With `Cc1cc(C)nc(NC(=O)/C=C/c2ccc(Cl)cc2Cl)c1`, the inhibition is -58%.

As for `COCCn1c(C)cc(C2=NNC(=Nc3ccc(OC)cc3)SC2)c1C`, the inhibition is -3.2%. To `COc1ccc(NC(=O)Cn2ncc(Cl)c(Cl)c2=O)cc1S(=O)(=O)N1CCOCC1` belongs 43.5%. As for `NC(N)=NC(=S)Nc1ccc(Cl)cc1`, the inhibition was -15.3%. With `O=C(Nc1cccc(S(=O)(=O)C(F)F)c1)c1ccc(Cl)c(S(=O)(=O)N2CCOCC2)c1`, the inhibition was 4.5%. To `COC(=O)C1=C(CSc2nc3ccccc3s2)NC(=O)NC1c1ccc(F)cc1` (centres undefined) belongs -25.4%; to `Cc1c(NS(=O)(=O)c2ccc3c(c2)NC(=O)CC(=O)N3)cccc1[N+](=O)[O-]`, -6.1%. For the compound `CC1(O)CC(c2ccc(Cl)cc2)=NN1C(=O)c1ccc([N+](=O)[O-])cc1` (centres undefined), the inhibition is 92.3% (active). In the case of `CC1=NCCN1S(=O)(=O)c1cc([N+](=O)[O-])ccc1Cl`, the inhibition was -40.2%. Regarding `CCc1cccc(C)c1NC(=O)C(c1ccccc1)N1CCC1=O` (centres undefined), the inhibition was -22.7%.

In the case of `CCN1CCSc2ccc(C(=O)Nc3ccc(NC(C)=O)cc3)cc21`, the inhibition is 4%. In the case of `CCc1c(C)nc2ncnn2c1NCCc1ccccc1`, the inhibition is 24%. For `COC(=O)c1cc(C)sc1NC(=O)CCCC(=O)O`, the inhibition was -19.8%. For `CC1(C)CC(=O)C2=C(C1)OC(N)=C(C#N)[C@@]21C(=O)N(CC(N)=O)c2ccccc21`, the inhibition is -14.4%. `CCSc1nnc(NC(=O)C2CCCCC2)s1`: the inhibition is -31.5%. As to `c1ccc2c(c1)N1CCCN=C1N2CCN1CCCCC1`, the inhibition was -32.5%. With `COc1ccc(C(=O)Nc2sc3c(c2C(=O)O)CC(C)(C)OC3)cc1`, the inhibition was -23.2%. Regarding `COc1ccc(OC)c(-c2csc(NC(=O)Cc3ccc(OC)c(OC)c3)n2)c1`, the inhibition was 25.1%.

On to `O=C(NC(=S)NCCO)c1sc2ccccc2c1Cl`, for which the inhibition was -51.4%. As for `C/C(CS(=O)(=O)c1ccccc1)=N\O`, the inhibition is -22.4%. For `O=[N+]([O-])c1cccc(S(=O)(=O)Nc2ccc(S(=O)(=O)N3CCCC3)cc2)c1`, the inhibition is -4%. On to `CCN(CC)C(=O)CSc1nc(O)cc(=O)n1-c1ccccc1OC`, for which the inhibition was -12.3%. To `Cc1ccc2nc(NC(=O)COC(=O)c3ccccn3)sc2c1` belongs -22%; to `Cc1ccc(S(=O)(=O)N2CCN(c3ccnc4cc(Cl)ccc34)CC2)cc1`, 16.3%. For `O=C(c1ccccn1)c1conc1C(=O)c1ccc(Br)cc1`, the inhibition is 0.5%. For the compound `Cc1ccc(C(=O)n2c3ccccc3c3ccccc32)cc1`, the inhibition was 7.1%. Turning to `COC(=O)N[C@H](CC(C)=O)c1cccc(C(F)(F)F)c1`, the inhibition was -18.1%. Turning to `CCOC(=O)C(=Cc1cc(=O)c(OC)co1)C(=O)OCC`, the inhibition is -12.3%.

As for `Fc1cccc2sc(Nc3nnc(-c4ccco4)o3)nc12`, the inhibition is 104% (active). To `COc1ccc(/C=C2\SC(=O)N(CCc3nnc(N)s3)C2=O)cc1` belongs 1.5%; to `O=C(CS(=O)c1ccc(C(F)(F)F)cc1[N+](=O)[O-])Oc1ccc(Cl)cc1` (centres undefined), 15.4%. The result for `Cc1cc(Oc2ccc(N)cn2)ccc1Cl` reads 4.5%; that for `CCOC(=O)c1ccc(NC(=O)COc2ccc(S(=O)(=O)NC(C)(C)C)cc2)cc1`, -33.5%; that for `CN(Cc1nccn1C)C(=O)c1cc(COc2ccc3ncccc3c2)on1`, -6.6%.

As to `Cn1c(N2CCCC2)nc2c1c(=O)n(Cc1ccc(Cl)cc1)c(=O)n2C`, the inhibition was -9.4%.

Turning to `COC(=O)CCC(=O)NNC(=O)C1CC1(c1ccccc1)c1ccccc1` (centres undefined), the inhibition is 0.4%.

As for `CCOC(=O)c1c(-c2ccccc2)csc1N1C(=O)Nc2ccccc2N1O`, the inhibition is -27.8%.

Take `COCCN1C(=O)c2ccccc2C(C(=O)N2CCN(c3ccccn3)CC2)C1c1ccc(F)cc1` (centres undefined): the inhibition is 13.2%.

As to `Cc1ccc(/C=N/Nc2ccc3ccccc3n2)o1`, the inhibition is 25.7%. On to `C=CCOC(=O)c1sc(NC(=O)c2ccc(OC)cc2)nc1C`, for which the inhibition was -27.6%. For the compound `COc1ccc(CNCc2cc(OC)ccc2OC)cc1`, the inhibition was -19.6%.

With `CCOC(=O)CNC(=O)CSc1ncnc2c1cnn2Cc1ccccc1`, the inhibition was 55.8% (active). With `COc1cc(/C=C(\C#N)C(N)=O)ccc1OS(=O)(=O)c1ccc(C)cc1`, the inhibition was 14.7%.

As to `CCN(CC)CCCNC(=O)C1c2ccccc2C(=O)N(C)C1c1ccc(OC)cc1` (centres undefined), the inhibition is 99.8% (active). For `O=C(Nc1ccccc1)Nc1ccc2ocnc2c1`, the inhibition is -32.4%.

As for `Cc1c(C(=O)Nc2ccc3c(c2)OCO3)sc2nc(-c3ccccc3)cn12`, the inhibition was -35.7%.

With `O=C(c1cccc([N+](=O)[O-])c1)c1ccccn1`, the inhibition is -6.3%. As for `O=C(CC1NCCNC1=O)Nc1ccccc1` (centres undefined), the inhibition is -14.1%. For `Cc1ccc(C(=O)COC(=O)c2cc(Cl)nc3ccccc23)cc1C`, the inhibition is -37.6%.

Take `CCC1Oc2ccc(C)cc2N(CC(=O)N(Cc2cccnc2)Cc2ccc(C)o2)C1=O` (centres undefined): the inhibition is -12.7%.

Regarding `COc1ccc(OCCC(=O)N2CCOCC2)cc1`, the inhibition was -24%. Consider `COc1ccc(Nc2nc(-c3c(C)nc4ncccn34)cs2)cc1`, for which the inhibition is 17.6%. `Cc1cc(/C=C2\SC(=S)NC2=O)c(C)n1-c1cccc(O)c1`: the inhibition is -11.9%. Regarding `CCOC(=O)c1c(C)sc2c1N(C(=O)CCl)c1cc(Cl)ccc1S2`, the inhibition was 55.3% (active). With `OCCCC1CCCN(Cc2cn[nH]c2-c2ccc(F)cc2F)C1` (centres undefined), the inhibition is 75% (active). Take `CC(C)N1CC(C(=O)Nc2ccc(Cl)c([N+](=O)[O-])c2)CC1=O` (centres undefined): the inhibition is -8.3%. The result for `CC(Oc1ccc(Cl)cc1Cl)c1nc(-c2ccc(NC(=O)c3ccco3)cc2)no1` (centres undefined) reads -12.3%; that for `Cc1nc2cc(NC(=O)Nc3ccccc3Cl)ccc2n1C`, 53% (active); that for `COc1cc(/C=C2/C(=O)NN(c3ccc(Cl)c(Cl)c3)C2=O)cc([N+](=O)[O-])c1O`, 14.3%. For `CC1CCCCC1NC(=O)CCn1ccc2cc(S(=O)(=O)N3CCCC3)ccc21` (centres undefined), the inhibition is 13.3%. Take `COc1ccccc1Nc1nc(-c2c(C)nc3ncccn23)cs1`: the inhibition is 61.6% (active).

`COc1ccc(CNC(=O)CN(Cc2ccc(F)cc2)C(=O)c2csnn2)cc1`: the inhibition was -24.5%.

On to `O=C(Cn1c(O)c(/C=C2\C=Nc3ccccc32)sc1=O)N1CCOCC1`, for which the inhibition was 12.6%.

For the compound `N=c1oc2ccc(Cl)cc2cc1C(=O)Nc1ccc(F)cc1`, the inhibition was -7.8%.

For the compound `OCCN1CCN(c2nc(-c3ccccc3)c3cc(Br)ccc3n2)CC1`, the inhibition is -12.3%. Take `COC(=O)c1ccc(N2CCN(S(=O)(=O)c3ccccc3)CC2)c([N+](=O)[O-])c1`: the inhibition is -18.3%. On to `CCOc1cc(C2/C(=C(/O)c3ccc(OC)cc3)C(=O)C(=O)N2CC2CCCO2)ccc1O` (centres undefined), for which the inhibition is -1.7%.

For `CC(=O)Nc1cc2nn(-c3ccccc3)nc2cc1Cl`, the inhibition is -27.6%. The result for `CC1(C)CC(=O)c2cc(N=C/C(C(=O)c3ccccc3)=C(\O)c3ccccc3)c(=O)oc2C1` reads -21.7%; that for `O=C(CCSc1ccccc1)NCCSCc1ccccc1`, -33.8%; that for `CC(C)OC(=O)c1cc2c(=O)[nH]c(C(Cl)(Cl)Cl)nc2o1`, -25.8%.

In the case of `CCCCN1CN(Cc2ccccc2)CNC1=S`, the inhibition was -16.8%. `C/C(=N\NC(N)=O)c1cccc(Cl)c1`: the inhibition is 29%.

On to `O=c1c2cnn(-c3ccccc3)c2nc(-c2cccs2)n1-c1cccc(Cl)c1`, for which the inhibition is -3.1%. For the compound `Cc1cc(C(=O)CN2C(=O)c3ccccc3S2(=O)=O)c(C)n1-c1ccccc1`, the inhibition was 94.4% (active). To `CCC1(C)Cc2ccccc2-c2nc3n(c(=O)c21)CCS3` (centres undefined) belongs 5.3%; to `COc1cccc(/C=N/Nc2ncnc(N)c2[N+](=O)[O-])c1OC`, 53.3%; to `COc1ccccc1CNc1ncnc2cc(OC)c(OC)cc12`, -12.1%. Consider `CCOc1ccc(NC(c2ccccc2)P(=O)(OC)OC)cc1` (centres undefined), for which the inhibition was 73.2% (active). Turning to `COc1cc(NC(=O)COc2ccc(Cl)cc2)ccc1-c1cc2ccccc2oc1=O`, the inhibition is 12.1%. `CCCSc1nnc(NC(=O)c2nc(SC)ncc2Cl)s1`: the inhibition was -10.4%.

As for `O=C(Nc1cccc(Cl)c1)C1C2CCC3C(CCC21)C3(Cl)Cl` (centres undefined), the inhibition is 73% (active).
